Measurements: PubChem BioAssay (NCI)
Several values for one entry are separate records, joined by “and”; a condition that tells them apart may be missing. Identical values can stand only once. This is part of a sample that, as a whole, favours compounds with a hit. Of some 83,000 tested, about 20% had one in any assay.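 Assay: single dose, 48 h. Readout: percent growth (0 = no net growth; negative = cell death). Active: <10.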 Values without a mark were called inactive. Activity calls are given as the source filed them.

Experiments:
Test in all cases: NCI-60 one-dose screen, 48 h (100 = growth as untreated, 0 = no growth, -100 = all killed)
Conditions in all cases: 10 µM unless noted
SK-MEL-2 melanoma = system: SK-MEL-2 melanoma
EKVX NSCLC = system: EKVX NSCLC
SN12C renal = system: SN12C renal
UO-31 renal = system: UO-31 renal
TK-10 renal = system: TK-10 renal
ACHN renal = system: ACHN renal
CAKI-1 renal = system: CAKI-1 renal
A498 renal = system: A498 renal
CCRF-CEM leukemia = system: CCRF-CEM leukemia
MOLT-4 leukemia = system: MOLT-4 leukemia

Row | SMILES | growth (SK-MEL-2 melanoma) | growth (EKVX NSCLC) | growth (SN12C renal) | growth (UO-31 renal) | growth (TK-10 renal) | growth (ACHN renal) | growth (CAKI-1 renal) | growth (A498 renal) | growth (CCRF-CEM leukemia) | growth (MOLT-4 leukemia)
1 | Cc1ccc(-c2nc([P+](c3ccccc3)(c3ccccc3)c3ccccc3)c(Nc3ccccc3)o2)cc1 | -58.8% (active) | -2.84% (active) | 2.84% (active) | -23.5% (active) | 8.06% (active) | -11.6% (active) | -27.8% (active) | -37.9% (active) | 0.282% (active) | -9.22% (active)
2 | OCc1cc(CN2CCCCC2)c(O)c2ncccc12 | 81.3% | 65.5% | 59.9% | 17.7% | 31% | 20.7% | 13% | 91.8% | 29.5% | 36%
3 | Clc1nccc2c(-c3csc(-c4c[nH]c5ccc(Br)cc45)n3)c[nH]c12 | 48.7% | 42.5% | 54% | 9.83% (active) | 28.6% | 6.55% (active) | 32.9% | -1.69% (active) | 20.1% | 22%
4 | O=C1C=CC(=O)N1c1ccc2ccccc2c1 | 98.2% and 101% | 112% and 95% | 99.3% and 91.1% | 68.3% and 72.8% | 96.2% and 36.7% | 38% and 50.3% | 53.7% and 83% | 101% | 41.3% and 33.4% | 49.7% and 37.1%
5 | CCCCCCCCN(CCCCCCCC)CC(O)c1cc(Cl)ccc1OC (stereo not given) | 80.1% | 59.9% | 75.4% | 52.3% | 96.4% | 71.5% | 62.3% | 54.8% | 92.8% | 79.3%
6 | Nc1nc(Nc2ccc(F)cc2)nn1C(=O)c1cc(Cl)ccc1Cl | 97.3% | 99.7% | 68% | 64.7% | 104% | 58.9% | 51.6% | 68.4% | 60.4% | 75.4%
7 | Cc1ccc(/C=C2\COc3ccc(O)c(O)c3C2=O)cc1 | 48.8% | 28.2% | -77.6% (active) | -97.3% (active) | 8.12% (active) | -77.6% (active) | -27.6% (active) | 6.45% (active) | 3.17% (active) | 1.48% (active)
8 | Clc1ccc(Nc2nc(Nc3ccc(Cl)cc3)nc(Nc3ccc(-c4cc(-c5cccc(Cl)c5)on4)cc3)n2)cc1 | 72.9% | 82.9% | 94.4% | 90.1% | 155% | 86.4% | 85.4% | 99.9% | 61% | 7.82% (active)
9 | Cc1[nH]c(C(=O)Nc2nc3ccc(NC(=O)CCN)cc3s2)c(Cl)c1Cl | 96.4% | 76.3% | 65.4% | 80.4% | 113% | 43.2% | 31.5% | 65.3% | 15.3% | 12.9%
10 | CCOC(=O)c1cc2c(n1Cc1cc(OC)cc(OC)c1Br)-c1nc(NC(C)=O)sc1CCC2 | 82.6% | 58.6% | 77.5% | 51.8% | 94.4% | 91.2% | 67.3% | 55.8% | 56.3% | 46.7%
11 | CC(=O)N1N=C(c2ccc(Nc3nc(Nc4ccc(F)cc4)nc(Nc4ccc(F)cc4)n3)cc2)CC1c1ccccc1 (stereo not given) | 59.9% | 105% | 112% | 80.2% | 97.6% | 84.6% | 114% | 85.5% | -14.7% (active) | 70.2%
12 | Clc1cccc(Nc2ncnc3ccc(-c4cncc(-n5cnnn5)c4)cc23)c1 | 106% | 26.6% | 75% | 32.1% | 7.65% (active) | 28.9% | 24.3% | -7.13% (active) | 75.2% | 58.9%
13 | O=C(c1cccc(Br)c1)N1CCN(c2ccnc3cc(Cl)ccc23)CC1 | 85.7% | 87.5% | 94% | 63.6% | 75.8% | 90.6% | 79% | 34.1% | 87.3% | 87.8%
14 | Brc1ccc(/C=C(/C2=NCCN2)n2ccc3ccccc32)cc1 | 90.9% | 79% | 73.8% | 37.2% | 68.1% | 68.7% | 39.7% | 87.4% | 59.6% | 9.21% (active)
15 | c1ccc(Cc2cccc[n+]2C(c2ccccc2)c2ccccc2)cc1 | 11.6% | 30% | 71.5% | 82.7% | 62.9% | 94.7% | 94.4% | 90.1% | 48.6% | 59.3%
16 | COc1ccc(Nc2nn3c(SCC(=O)c4ccc(C)cc4)nnc3s2)cc1 | 98.2% | 99.9% | 101% | 58.7% | 107% | 86.5% | 75.2% | 93.7% | 98.1% | 85.4%
17 | COc1cc(CNC(=O)CCCC/C=C/C(C)C)ccc1OCc1cn(-c2ccc([N+](=O)[O-])cc2)nn1 | 92% | 75.3% | 91.7% | 60.6% | 92.7% | 90.7% | 96.7% | 82% | 84.9% | 79.3%
18 | Cc1ccc(Cc2cnc(NC(=O)c3cc(C)oc3C)s2)cc1 | 85.6% | 57.4% | 86.9% | 61.2% | 63.6% | 70.4% | 38.4% | 84.4% | 70.8% | 60.2%
19 | CCc1c2c(nc3ccc(OCc4ccc(B5OC(C)(C)C(C)(C)O5)cc4)cc13)-c1cc3c(c(=O)n1C2)COC(=O)[C@]3(O)CC | 20.4% | 35% | 3.16% (active) | -13.2% (active) | 39.5% | -9.99% (active) | -1.75% (active) | -40.3% (active) | 8.7% (active) | 8.97% (active)
20 | Cn1cc(C2=C(c3cccc4ccccc34)C(=O)NC2=O)c2cc(Br)ccc21 | 111% | 88.5% | 95.2% | 80.8% | 101% | 80.6% | 69.2% | 69.8% | 84% | 77.1%
21 | O=C1C(=C(O)c2ccccc2)C(=O)c2ccccc21 | 105% | 104% | 102% | 85.5% | 111% | 103% | 92.9% | 123% | 73.7% | 116%
22 | Nc1nc(Nc2cccnc2)sc1C(=O)c1ccccc1F | 48.5% | 50.7% | 36.8% | 9.16% (active) | 54.6% | 9.23% (active) | -3.89% (active) | 26.4% | 4.65% (active) | 26.8%
23 | N=C1/C(=C2\NC3C=CC=CC3S2)C(c2ccc(Cl)cc2)C2C(=O)N(c3ccccc3)C(=S)N12 (stereo not given) | 107% | 104% | 99.7% | 81.6% | 123% | 103% | 99.6% | 116% | 101% | 88.3%
24 | Nc1nc2ccccc2c2c(=O)c3ccc(Cl)cc3sc12 | 106% | 89.2% | 91.3% | 96.1% | 130% | 83.6% | 89% | 99.7% | 94.5% | 93.6%
25 | O=C(/C=C/c1cccs1)Nc1ncc(Cc2ccc(Cl)c(Cl)c2)s1 | 77.1% | 57.8% | 79.8% | 49.6% | 61.5% | 36.4% | 23.8% | 57.1% | 68% | 51.4%
